Results: the supplement of paper PMC7156485

tested on: TDF; assay: H1.0 immunofluorescence intensity relative to DMSO (% of DMSO); higher = stronger H1.0 induction, active = 120 or more; settings: concentration: 10 µM; 24 h
How it was run: (§1)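 Using 384-well plates with 800 cells per well in RPMI plus 10% FBS, HCC1569 and TDF cells were exposed to compounds at 10 µM, in triplicate, for 24 h at 37 °C. Imaging of six fields per well at ×10 followed H1.0 and DAPI staining. The reported quantity, H1.0 nuclear intensity or cell number, is a median of replicates given as percent of the plate control, and HCC1569 values were smoothed for positional effects.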
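Also: TDF is a line of transformed human dermal fibroblasts of mesenchymal origin.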

H1.0 immunofluorescence intensity, inactive:
CCOC(=O)C1=C(COCCN)NC(C)=C(C(=O)OC)C1c1ccccc1Cl (configuration not stated) [Amlodipine] 93.5
CN(C)CCC=C1c2ccccc2Sc2ccc(Cl)cc21.Cl [Chlorprothixene hydrochloride] 116
O=c1[nH]c(=O)c2nc3ccccc3nc2[nH]1 [Alloxazine] 101
CCCCCC=CCC=CCC=CCC=CCCCC(=O)OC(COCCCCCCCCCCCCCCCC)COP(=O)([O-])OCC[N+](C)(C)C (configuration not stated) [Arachidonyl-PAF] 93

tested on: HCC1569; assay: H1.0 immunofluorescence intensity relative to DMSO (% of DMSO); higher = stronger H1.0 induction, active = 140 or more; settings: concentration: 10 µM; 24 h
How it was run: as §1

H1.0 immunofluorescence intensity, inactive:
O=c1cc(O)cc(C=Cc2ccc(O)c(O)c2)o1 [Hispidin] 108
CS(=O)c1ccc(-c2nc(-c3ccc(F)cc3)c(-c3ccncc3)[nH]2)cc1 (configuration not stated) 104
CC(C)Cc1ccc(CC(=O)O)cc1 [(4-isobutylphenyl)acetic acid] 93.1
COc1cc2c(cc1OC)-c1cc(=Nc3c(C)cc(C)cc3C)n(C)c(=O)n1CC2.Cl [Trequinsin hydrochloride] 101
O=C(O)CNC(=O)C(=O)O [2-(carboxymethylamino)-2-oxoacetic acid] 83.7
CC(c1cc2ccccc2s1)N(O)C(N)=O (configuration not stated) [Zileuton] 101
O=C(C1CCCCC1)N1CC(=O)N2CCc3ccccc3C2C1 (configuration not stated) [Praziquantel] 106
Clc1ccc(CCC(Cn2ccnc2)Sc2c(Cl)cccc2Cl)cc1.O=[N+]([O-])O (configuration not stated) [Butoconazole nitrate] 115
